These results are taken from PubChem BioAssay.

Active and inactive are the calls of the source.

Tested on in the first assay: not listed separately
In words: budding yeast growth modifiers under rapamycin – strain BY4716, OD600, 96 h, primary screen (AID 1091). Further: test concentration not given here. Conditions: S. cerevisiae BY4716 + rapamycin, higher = more signal, called active from +8 up or from −8 down.
Regarding `COc1ccc([Si](C)(C)[C@@H]2[C@@H](CC(=O)N3Cc4ccccc4C[C@H]3CO)O[C@]3(C(=O)N(c4ccccc4)c4ccccc43)[C@H]2C)cc1`, the z-score was 2.93 (inactive).

Take `COc1ccc(C(O)C2C=CC3C(=O)N(c4ccccc4)C(=O)C3N2Nc2ccccc2F)cc1` (configuration not stated): the z-score is -0.246 (inactive). With `COCCOC(=O)N1C(=O)[C@@]2(c3cc(C#CCC(C(=O)OC)C(=O)OC)ccc31)[C@H](c1ccc(O)cc1)N1[C@H](c3ccccc3)[C@H](c3ccccc3)OC(=O)[C@H]1[C@@H]2C(=O)NC[C@H](O)c1ccccc1`, the z-score was 0.875 (inactive). With `COCC(=C=CC[C@H](O)c1cccc(OCCO)c1)C[C@H](O)COCc1ccccc1`, the z-score was -0.271 (inactive). With `C=C(C)[C@@H]1CC=C(C(O)C2C=CC3C(=O)N(c4ccccc4)C(=O)C3N2Nc2ccc(C#N)cc2)CC1` (some centres not stated), the z-score was 4.16 (inactive).

With `COc1ccc(NC(=O)O[C@H]2[C@@H]3OC(=O)[C@H](Cc4cccc(Br)c4)C/C=C/C[C@@H](Cc4cccc(Br)c4)C(=O)O[C@H]3[C@@H](OC)O[C@@H]2CO)cc1`, the z-score is -0.127 (inactive). With `C=C(/C(=C/C[C@H](OC(=O)c1ccncc1)c1cccc(OCCO)c1)c1cnc2ccccc2c1)C(C)C`, the z-score is -4.3 (inactive). On the same count and under the same terms, to `CS(=O)(=O)CCOC(=O)C1=CC(CCCO)=CC(C2CC2)N(Cc2cccc(OC(F)(F)F)c2)C=C1C(=O)OCCS(C)(=O)=O` (configuration not stated) belongs -1.75 (inactive). On the same count and under the same terms, for `NC(=O)[C@H]1[C@@H]2C(=O)O[C@@H](c3ccccc3)[C@@H](c3ccccc3)N2[C@@H](c2ccc(O)cc2)[C@]12C(=O)Nc1ccc(C#CC3=CCCCC3)cc12` the value was 2.1 (inactive); for `[N-]=[N+]=NCc1ccccc1[C@@H]1OC(c2ccc(OCCCO)cc2)=N[C@]1(Cc1ccccc1)C(=O)NCCN1CCOCC1`, 0.83 (inactive).

Consider `COc1cc(C(O)C2C=CC3C(=O)N(Cc4ccccc4)C(=O)C3N2n2cnnc2)cc(OC)c1OC` (configuration not stated), for which the z-score was -1.22 (inactive). As for `C=CCN1C(=O)[C@@]2(O[C@@H](CCO)[C@H]([Si](C)(C)c3ccc(OC)cc3)[C@H]2C)c2cc(N3CCOC3=O)ccc21`, the z-score is 9.68 (active).

`CC(C)[C@H]1NC(=O)[C@@]23C(=O)N[C@@H](Cc4ccccc4)C2[C@H](C)[C@@]2(C)O[C@H]2C3/C=C/C/C=C\CNC(=O)[C@H](Cc2ccccc2)NC1=O` (some centres not stated): the z-score was 0.246 (inactive). On the same count and under the same terms, to `O=C1C2C=CC(C(O)c3ccco3)N(Nc3ccccc3)C2C(=O)N1c1ccccc1` (configuration not stated) belongs 0.662 (inactive); to `CC(C)C[C@@H]1NC(=O)[C@@]23C(=O)N[C@@H](Cc4ccccc4)C2[C@H](C)[C@@]2(C)O[C@H]2C3/C=C/C/C=C\CNC(=O)[C@@H](C)NC1=O` (some centres not stated), -1.35 (inactive). On the same count and under the same terms, to `CCN(CC)c1ccc(N2CC=CC34O[C@@H]5/C=C\CCC(C)OC(=O)C5[C@H]3C(=O)N(C(C)CO)[C@@H]4C2=O)cc1` (some centres not stated) belongs -0.0932 (inactive); to `CO[C@H]1O[C@H](CO)[C@@H](OC(=O)c2ccc(Br)cc2)[C@@H]2OC(=O)[C@H](Cc3ccccc3)C/C=C/C[C@@H](Cc3ccccc3)C(=O)O[C@@H]12`, 0.161 (inactive). The same measure, in the same setting: for `CC(C)C(CO)N1C(=O)[C@@H]2[C@H]3C(=O)OCC=C[C@H]3OC23C=CCN(C(C)(C)C)C(=O)[C@@H]13` (some centres not stated) the value was 0.754 (inactive); for `[N-]=[N+]=Nc1ccccc1C[C@]1(C(=O)O)N=C(c2ccc(OCCCO)cc2)O[C@H]1c1ccccc1N=[N+]=[N-]`, -1.17 (inactive); for `C=C(/C(=C/C[C@@H](OC(=O)c1ccncc1)c1cccc(OCCO)c1)c1cnc2ccccc2c1)C(C)C`, 1.29 (inactive). Regarding `CCCNC(=O)[C@@]1(Sc2ccc(C)cc2)CC(=O)N(C(C)C)[C@@H]1c1ccc(CO)cc1I`, the z-score is 1.79 (inactive). Same read-out and setting: to `C=CCNC(=O)[C@@H]1[C@H]2C(=O)O[C@H](c3ccccc3)[C@H](c3ccccc3)N2[C@H](c2ccc(OCCO)cc2)[C@@]12C(=O)N(C(=O)OCCOC)c1ccc(C#CCCO)cc12` belongs 4.08 (inactive).

Turning to `CCCCCCCCCCC(O)C1C=CC2C(=O)N(c3ccccc3)C(=O)C2N1Nc1ccccc1F` (configuration not stated), the z-score is 1.62 (inactive). Same read-out and setting: to `COC(=O)C1N=C(c2ccc(OCCCO)cc2)N(c2ccccc2)O1` (configuration not stated) belongs -0.417 (inactive); to `COC(=O)[C@@]1(Cc2ccc(F)cc2)[C@H]2c3cc(C(=O)N4CCCC4)n(C)c3C[C@H]2CN1C(=O)c1ccccc1`, -0.658 (inactive); to `O=C1C2C=CC(C(O)C=Cc3ccc([N+](=O)[O-])cc3)N(Nc3ccccc3)C2C(=O)N1c1ccccc1` (configuration not stated), -0.19 (inactive).

The target of another assay is Torsin-1A-interacting protein 2 (Homo sapiens) (UniProt Q8NFQ8). In words: small molecules binding lysate-expressed LULL1 – cell lysate, human LULL1 lysate, 635/667 nm fluorescence, primary screen (AID 1092).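 Further: probe is lysate of COS7 cells overexpressing human LULL1; score merges per-feature 667 nm fluorescence with signal-to-noise.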 As to conditions: small-molecule microarray, hLULL1 lysate binding, 635 nm fluorescence; higher = more signal.
Torsin-1A-interacting protein 2 (Homo sapiens), sequence (Q8NFQ8 whole entry, looked up): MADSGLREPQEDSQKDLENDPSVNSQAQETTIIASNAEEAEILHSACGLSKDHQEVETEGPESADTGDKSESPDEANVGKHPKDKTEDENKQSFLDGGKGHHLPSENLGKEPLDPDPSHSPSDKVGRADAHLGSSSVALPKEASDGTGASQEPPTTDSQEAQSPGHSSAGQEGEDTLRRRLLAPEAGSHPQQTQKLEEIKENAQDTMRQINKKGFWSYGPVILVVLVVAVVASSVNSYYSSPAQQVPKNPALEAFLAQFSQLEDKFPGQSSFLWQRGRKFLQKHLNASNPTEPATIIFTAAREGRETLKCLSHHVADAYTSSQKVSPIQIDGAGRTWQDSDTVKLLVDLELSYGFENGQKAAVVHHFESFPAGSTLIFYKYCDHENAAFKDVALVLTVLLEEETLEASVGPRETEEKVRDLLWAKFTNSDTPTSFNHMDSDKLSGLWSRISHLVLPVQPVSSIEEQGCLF
As for `CCOC(=O)C=Cc1cc(F)ccc1O`, the composite z-score turned out to be 0.905.

For the molecule `[N-]=[N+]=Nc1ccccc1[C@@H]1OC(c2ccc(OCCCO)cc2)=N[C@]1(Cc1ccccc1)C(=O)NCc1ccccc1`, the composite z-score was 3.43. Regarding `Cc1ccccc1C(O)C1C=CC2C(=O)NC(=O)C2N1Nc1ccc(Cl)cc1Cl` (configuration not stated), the composite z-score was 2.27. For the molecule `COc1ccc([Si](C)(C)[C@H]2[C@H](CCO)O[C@@]3(C(=O)N(Cc4ccccc4)c4ccc(N5CCOC5=O)cc43)[C@@H]2C)cc1`, the composite z-score is 1.64. Take `COCC1C2CC[C@H]3C(OCc4ccc(OC)cc4)OC[C@]4(C)[C@H]3C2=C(CN4C(=O)OC(C)(C)C)[C@H](C)C1COC` (some centres not stated): the composite z-score stood at 3.78. The same measure, in the same setting: to `COCCOC(=O)N1C(=O)[C@@]2(c3cc(C#CC4(O)CCCCCC4)ccc31)[C@H](C(=O)N1CCN(c3ncccn3)CC1)[C@H]1C(=O)O[C@H](c3ccccc3)[C@H](c3ccccc3)N1[C@@H]2c1ccccc1OCCO` belongs 1.79.

In turn, `COc1ccc(C(=O)Nc2cccc(CN3C(=O)[C@@]4(O[C@@H](CC(=O)N(CCO)Cc5ccccc5)[C@H]([Si](C)(C)c5ccc(OC)cc5)[C@H]4C)c4ccccc43)c2)cc1` showed a composite z-score of 1.94. As to `COCCOC(=O)N1C(=O)[C@@]2(c3cc(C#CCNC(N)=O)ccc31)[C@H](c1ccc(O)cc1)N1[C@H](c3ccccc3)[C@H](c3ccccc3)OC(=O)[C@H]1[C@@H]2C(N)=O`, the composite z-score is -0.841. For the molecule `O=C1C2C=CC(C(O)c3cccc(O)c3)N(Nc3ccccc3)C2C(=O)N1c1ccccc1` (configuration not stated), the composite z-score came to 2.92. On the same count and under the same terms, to `COc1ccc([Si](C)(C)[C@@H]2[C@@H](CC(=O)N3Cc4ccccc4C[C@H]3CO)O[C@]3(C(=O)N(c4ccccc4)c4ccccc43)[C@H]2C)cc1` belongs 1.88; to `COc1ccc(C(O)C2C=CC3C(=O)N(c4ccccc4)C(=O)C3N2Nc2ccccc2F)cc1` (configuration not stated), 3.46; to `COCCOC(=O)N1C(=O)[C@@]2(c3cc(C#CCC(C(=O)OC)C(=O)OC)ccc31)[C@H](c1ccc(O)cc1)N1[C@H](c3ccccc3)[C@H](c3ccccc3)OC(=O)[C@H]1[C@@H]2C(=O)NC[C@H](O)c1ccccc1`, 2.75. Turning to `COCC(=C=CC[C@H](O)c1cccc(OCCO)c1)C[C@H](O)COCc1ccccc1`, the composite z-score worked out at 2.22. Take `C=C(C)[C@@H]1CC=C(C(O)C2C=CC3C(=O)N(c4ccccc4)C(=O)C3N2Nc2ccc(C#N)cc2)CC1` (some centres not stated): the composite z-score turned out to be 3.33.

`COc1ccc(NC(=O)O[C@H]2[C@@H]3OC(=O)[C@H](Cc4cccc(Br)c4)C/C=C/C[C@@H](Cc4cccc(Br)c4)C(=O)O[C@H]3[C@@H](OC)O[C@@H]2CO)cc1` displayed a composite z-score of 1.36. For `C=C(/C(=C/C[C@H](OC(=O)c1ccncc1)c1cccc(OCCO)c1)c1cnc2ccccc2c1)C(C)C`, the composite z-score amounted to 1.21. The same measure, in the same setting: for `CS(=O)(=O)CCOC(=O)C1=CC(CCCO)=CC(C2CC2)N(Cc2cccc(OC(F)(F)F)c2)C=C1C(=O)OCCS(C)(=O)=O` (configuration not stated) the value was 2.29; for `NC(=O)[C@H]1[C@@H]2C(=O)O[C@@H](c3ccccc3)[C@@H](c3ccccc3)N2[C@@H](c2ccc(O)cc2)[C@]12C(=O)Nc1ccc(C#CC3=CCCCC3)cc12`, 2.83; for `[N-]=[N+]=NCc1ccccc1[C@@H]1OC(c2ccc(OCCCO)cc2)=N[C@]1(Cc1ccccc1)C(=O)NCCN1CCOCC1`, 2.92. Regarding `COc1cc(C(O)C2C=CC3C(=O)N(Cc4ccccc4)C(=O)C3N2n2cnnc2)cc(OC)c1OC` (configuration not stated), the composite z-score stood at 1.36. Still for that read-out and setting: for `C=CCN1C(=O)[C@@]2(O[C@@H](CCO)[C@H]([Si](C)(C)c3ccc(OC)cc3)[C@H]2C)c2cc(N3CCOC3=O)ccc21` the value was 1.86; for `CC(C)[C@H]1NC(=O)[C@@]23C(=O)N[C@@H](Cc4ccccc4)C2[C@H](C)[C@@]2(C)O[C@H]2C3/C=C/C/C=C\CNC(=O)[C@H](Cc2ccccc2)NC1=O` (some centres not stated), 2.68; for `O=C1C2C=CC(C(O)c3ccco3)N(Nc3ccccc3)C2C(=O)N1c1ccccc1` (configuration not stated), 1.13. With `CC(C)C[C@@H]1NC(=O)[C@@]23C(=O)N[C@@H](Cc4ccccc4)C2[C@H](C)[C@@]2(C)O[C@H]2C3/C=C/C/C=C\CNC(=O)[C@@H](C)NC1=O` (some centres not stated), the composite z-score is -0.408. Take `CCN(CC)c1ccc(N2CC=CC34O[C@@H]5/C=C\CCC(C)OC(=O)C5[C@H]3C(=O)N(C(C)CO)[C@@H]4C2=O)cc1` (some centres not stated): the composite z-score was -0.139. Regarding `CO[C@H]1O[C@H](CO)[C@@H](OC(=O)c2ccc(Br)cc2)[C@@H]2OC(=O)[C@H](Cc3ccccc3)C/C=C/C[C@@H](Cc3ccccc3)C(=O)O[C@@H]12`, the composite z-score amounted to 1.63. `CC(C)C(CO)N1C(=O)[C@@H]2[C@H]3C(=O)OCC=C[C@H]3OC23C=CCN(C(C)(C)C)C(=O)[C@@H]13` (some centres not stated): the composite z-score is -0.963. The molecule `[N-]=[N+]=Nc1ccccc1C[C@]1(C(=O)O)N=C(c2ccc(OCCCO)cc2)O[C@H]1c1ccccc1N=[N+]=[N-]` came in with a composite z-score of 3.05.

`C=C(/C(=C/C[C@@H](OC(=O)c1ccncc1)c1cccc(OCCO)c1)c1cnc2ccccc2c1)C(C)C`: the composite z-score turned out to be 2.03. Still for that read-out and setting: for `CCCNC(=O)[C@@]1(Sc2ccc(C)cc2)CC(=O)N(C(C)C)[C@@H]1c1ccc(CO)cc1I` the value was 2.73. Same read-out and setting: for `C=CCNC(=O)[C@@H]1[C@H]2C(=O)O[C@H](c3ccccc3)[C@H](c3ccccc3)N2[C@H](c2ccc(OCCO)cc2)[C@@]12C(=O)N(C(=O)OCCOC)c1ccc(C#CCCO)cc12` the value was 1.85.
